Screening results from PubChem.
This is a sample that favours compounds with a hit; in the whole collection about 19% have one here.
IL-1B inflam inh: blocks inflammasome-driven IL-1 beta release; THP-1 LPS/ATP IL-1B secretion, AlphaLISA, 16 h; stronger effect = lower value; AID 743279; activity change, % at 57.5 µM; actives 4.7% (n = 360,000); in the data active means activity change below about -50%; inconclusive means mostly about -30% to -49%
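THP-1 cells pretreated 1 hr with compounds (up to 57.5 uM final), then stimulated with LPS (250 ng/mL final) plus ATP (1.25 mM final); secreted IL-1B measured by AlphaLISA after 16 hr, decreased signal indicating inhibition.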
DT40 TDP1 no CPT: qHTS for Inhibitors of human tyrosyl-DNA phosphodiesterase 1 (TDP1): qHTS in cells in absence of CPT. DT40 Tdp1-/- hTDP1 cells, no CPT, ATP luminescence, 48 h. Potency, µM (series often up to 46.2 µM), hits mostly inhibitors. actives 15% (n = 420,000). AID 686978, 2013; further: nearly all actives have a fitted effect of over 55% in size
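Readout: luminescence from CellTiter-Glo after 30 min in the dark at RT. Cells: DT40 Tdp1-/- with stable hTDP1, 400/well. Exposure: compounds alone, ≥48 hr, 37 °C.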
HepG2 viability: kills HepG2 cells in TGF-b inhibitor counter-screen. HepG2 CAGA-GFP viability, ATP luminescence, 18 h. Potency, µM (series often up to 46.1 µM), actives largely listed as cytotoxic. actives 0.76% (n = 410,000)
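HepG2 CAGA-GFP cells (1000/well, DMEM with 1% FBS) received compound, then TGF-beta at 500 pg/mL final, and were incubated 18 hours at 37 degrees C. Viability was read by CellTiter-Glo luminescence. Media-only wells were set as complete cell-killing and DMSO as no toxicity.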
TDP1 cell CPT: DT40-hTDP1 cell growth loss with CPT; chicken DT40 Tdp1-/-;hTDP1 cells + 20 nM CPT, ATP luminescence, 48 h; Potency, µM (series often up to 46.2 µM), actives largely listed as inhibitors; actives 12% (n = 420,000); AID 686979; further: nearly all actives have a fitted effect of over 55% in size
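Cell growth measured by CellTiter-Glo luminescence after a minimum 48 h, 37 C compound exposure with 20 nM CPT in Tdp1-knockout DT40 cells stably expressing hTDP1, seeded 400/well; qHTS titration format.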
TGFb SMAD3 inh: blocks TGF-b signaling; HepG2 CAGA-GFP TGF-b/SMAD3 reporter, GFP fluorescence, 18 h; TGF-beta stimulated, 500 pg/mL final; Potency, µM (doses to about 46.1 µM), most hits filed as inhibitors; actives 1.2% (n = 410,000); AID 588855; further: nearly all actives have a fitted effect of over 65% in size
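HEPG2 CAGA-GFP, 1000 cells/well; 2 h settle, 37 C; cpd via pin tool; TGF-b 500 pg/mL final; 18 h, 37 C; GFP imaging ex488/em500-530; %Activity normalised to -TGF-b and +DMSO controls; CRC fit, curve class.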
S-ASM inh: human S-ASM enzyme inhibition | placental ASM, HMU-PC fluorogenic substrate, 60 min | Potency, µM (series often up to 57.5 µM), actives largely listed as inhibitors | actives 0.006% (n = 340,000) | AID 504937
Target sequence (P17405 47-631 limits assumed): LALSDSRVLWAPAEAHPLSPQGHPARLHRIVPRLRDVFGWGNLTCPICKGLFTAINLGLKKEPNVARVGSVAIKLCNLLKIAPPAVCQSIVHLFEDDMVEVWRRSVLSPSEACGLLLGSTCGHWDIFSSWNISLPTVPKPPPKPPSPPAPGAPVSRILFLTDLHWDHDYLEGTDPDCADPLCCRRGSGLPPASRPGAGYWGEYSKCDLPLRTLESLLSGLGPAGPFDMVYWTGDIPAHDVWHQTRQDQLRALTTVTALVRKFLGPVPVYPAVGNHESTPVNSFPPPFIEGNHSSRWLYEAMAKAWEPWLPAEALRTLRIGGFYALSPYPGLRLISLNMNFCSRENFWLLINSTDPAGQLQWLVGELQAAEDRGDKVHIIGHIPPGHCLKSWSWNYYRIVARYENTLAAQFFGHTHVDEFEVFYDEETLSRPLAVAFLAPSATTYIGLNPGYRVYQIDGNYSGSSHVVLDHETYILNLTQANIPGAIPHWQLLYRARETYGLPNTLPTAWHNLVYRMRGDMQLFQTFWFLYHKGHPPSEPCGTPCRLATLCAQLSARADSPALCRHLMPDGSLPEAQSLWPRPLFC
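Fluorescence read-out (Ex 386 nm, Em 447 nm) after stopping the reaction at pH 10. Enzyme: ASM from human placenta; substrate HMU-PC0, 9 uM final; 60 min, 37 °C. Compound preincubation 10 min, ambient temperature.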
Each line names hits and unclear results; the compound was inactive in the other large screens. Unless noted, the call rests on the fitted dose curve; in most records, active means well fitted curve in the direction sought with a large enough effect; inconclusive means small, poorly fitted or top-dose-only effect, or another doubt; inactive means no such curve, though single readings can be large; an effect the other way counts as inactive or inconclusive.

COc1ccc(CNCCC(c2ccc(F)cc2)c2ccc(OC(C)C)cc2)cc1OC (stereo not given)	IL-1B inflam inh -96, DT40 TDP1 no CPT 15µM, TDP1 cell CPT 16µM, TGFb SMAD3 inh inconclusive
CCCNC(=O)c1ccc(COc2ccc(CCC)cc2OC)o1	IL-1B inflam inh inconclusive, DT40 TDP1 no CPT 15µM, TDP1 cell CPT inconclusive
Cc1ccc(S(=O)(=O)N2CCCN(S(=O)(=O)c3ccc(C)c(C)c3)CC2)cc1C	DT40 TDP1 no CPT 18.4µM, TDP1 cell CPT 23.1µM
Cc1cc(C)c2nc(N(CCCN(C)C)C(=O)C3=COCCO3)sc2c1	IL-1B inflam inh inconclusive, DT40 TDP1 no CPT 21µM, TDP1 cell CPT 16µM
CN(CC(=O)N1CCN(c2cccc(Cl)c2)CC1)S(=O)(=O)c1cccs1	IL-1B inflam inh inconclusive, DT40 TDP1 no CPT 16.4µM, TDP1 cell CPT inconclusive
O=C(Nc1ccc(F)cc1F)N1CCCC(c2nc(-c3ccc(F)cc3)no2)C1 (stereo not given)	DT40 TDP1 no CPT inconclusive, TDP1 cell CPT 18.4µM
Cc1ccc(S(=O)(=O)N2CCCCC2)cc1NC(=O)Cn1c(=O)cnc2ccccc21	DT40 TDP1 no CPT inconclusive
CCOC(=O)c1sc(NC(=O)CSc2nc3c(cc2C#N)CCCCCC3)c(C#N)c1C	DT40 TDP1 no CPT 26µM, TDP1 cell CPT 16µM
Cc1ccc(Cl)cc1NC(=O)C(=O)N1CCCCC1	none
CCOC(=O)c1cc(-c2ccccc2)sc1NC(=O)C(C)OC(=O)c1cccnc1Cl (stereo not given)	DT40 TDP1 no CPT 23µM, TDP1 cell CPT 23µM
COc1ccc2c(c1)CCC/C2=N\Nc1nc(C(=O)NN)cs1	DT40 TDP1 no CPT inconclusive, TDP1 cell CPT inconclusive (no result: IL-1B inflam inh)
O=C(NCCNC(=O)c1cc(OCC(F)(F)F)ccc1OCC(F)(F)F)Nc1ccc(Cl)cc1	none
Cc1cc(C(=O)NC(Cc2ccccc2)C(=O)O)c(C)o1 (stereo not given)	none
CCC(C)NC(=O)Cn1ncc2c(C)n(Cc3ccc(F)cc3)c(C)c2c1=O (stereo not given)	DT40 TDP1 no CPT inconclusive, TDP1 cell CPT 23µM (no result: IL-1B inflam inh, S-ASM inh)
CCOC(=O)C1CCN(CC(O)COCc2ccc3c(c2)OCO3)CC1 (stereo not given)	none
CN(Cc1ccccc1)C(=O)Cn1ncc2c3ccccc3n(Cc3cccc(Cl)c3)c2c1=O	DT40 TDP1 no CPT inconclusive, TDP1 cell CPT inconclusive (no result: IL-1B inflam inh, S-ASM inh)
FC(F)(F)c1ccccc1-c1nc(NC2CCNCC2)c2ccccc2n1	DT40 TDP1 no CPT inconclusive, TDP1 cell CPT 15µM (no result: IL-1B inflam inh, HepG2 viability, TGFb SMAD3 inh, S-ASM inh)
C=CCSc1nnc(-c2ccccc2N=Cc2c(C)[nH]n(-c3ccccc3)c2=O)c(=O)[nH]1	DT40 TDP1 no CPT inconclusive, TDP1 cell CPT inconclusive
Nc1ccc(OCCCc2c(N)nc(N)nc2N)cc1	DT40 TDP1 no CPT inconclusive
N#C/C(=C\c1ccc[nH]1)C(=O)Nc1ccccc1F	TGFb SMAD3 inh inconclusive
COc1ccc2cc(C(N)=O)c(=Nc3ccccc3)oc2c1	DT40 TDP1 no CPT 14.6µM, TDP1 cell CPT inconclusive
COc1ccc(N2CCN(C(CNC(=O)c3cccc(OC)c3)c3cccnc3)CC2)cc1 (stereo not given)	DT40 TDP1 no CPT inconclusive, TDP1 cell CPT inconclusive (no result: IL-1B inflam inh, S-ASM inh)
O=C1Nc2ccc(Br)cc2C12NNc1ccccc1O2 (stereo not given)	DT40 TDP1 no CPT 18.4µM, TDP1 cell CPT inconclusive, S-ASM inh inconclusive
CCOc1ccc(N/C(N)=N/c2nc(CSc3nnnn3-c3ccccc3)cc(=O)[nH]2)cc1	DT40 TDP1 no CPT inconclusive, TDP1 cell CPT 16µM
CC(C)c1ccc(NC(=O)C(NS(=O)(=O)c2ccc3c(c2)CCC(=O)N3)c2ccccc2)cc1 (stereo not given)	DT40 TDP1 no CPT inconclusive, TDP1 cell CPT 21µM (no result: IL-1B inflam inh, S-ASM inh)
